Screens (PubChem)
MITF inh: blocks human microphthalmia-associated transcription factor. AlphaScreen MITF homodimerization, bead proximity signal. inhibition, % at 2.6 µM. actives 0.91% (n = 650,000); in the data active = inhibition above about 50%;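 also: 0% = vehicle wells with protein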
Target sequence (O75030 whole entry, looked up): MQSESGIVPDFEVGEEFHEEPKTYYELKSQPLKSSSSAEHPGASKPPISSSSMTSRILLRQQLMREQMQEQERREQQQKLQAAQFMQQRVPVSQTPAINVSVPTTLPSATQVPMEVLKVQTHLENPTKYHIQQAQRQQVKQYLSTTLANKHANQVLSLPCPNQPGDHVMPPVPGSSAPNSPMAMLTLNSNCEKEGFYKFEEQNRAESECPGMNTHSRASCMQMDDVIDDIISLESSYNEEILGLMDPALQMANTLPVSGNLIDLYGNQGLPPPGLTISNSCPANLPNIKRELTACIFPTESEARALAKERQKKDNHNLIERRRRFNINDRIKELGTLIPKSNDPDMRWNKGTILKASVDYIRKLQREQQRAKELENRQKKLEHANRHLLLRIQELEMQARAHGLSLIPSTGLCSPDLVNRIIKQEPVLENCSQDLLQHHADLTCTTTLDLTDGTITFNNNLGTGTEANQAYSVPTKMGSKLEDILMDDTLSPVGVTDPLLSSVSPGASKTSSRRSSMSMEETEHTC
TEAD-YAP block: TEAD-YAP interaction inhibition. HEK-TIYL cells, TEAD-Gal4/YAP UAS-luciferase luminescence. inhibition, % at 9.12 µM. actives 1.4% (n = 640,000); in the data active = inhibition above about 32%;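 also: 0% = median of test compound wells and 100% = reference inhibitor wells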
GPR151 ag: activators of human GPR151; Q8TDV0; PathHunter beta-arrestin GPR151 cells, luminescence; activation, % at 11.2 µM; actives 1% (n = 650,000); AID 1508602; in the data active = activation above about 4.9%;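 also: 0% = median of compound wells and 100% = cells with positive control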
FBW7 act: human FBW7 E3 ligase activation, primary screen; AlphaScreen FBW7–phospho-cyclin E peptide binding, activator screen; normalized activity (activation), % at 26.1 µM; actives 0.13% (n = 650,000); AID 1259310; in the data active = normalized activity above about 1.9%;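 also: purified mutant Fbw7 with reduced substrate affinity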
GPR151 confirm: human GPR151 activation, confirmation screen. shares compounds with GPR151 ag. GPR151 PathHunter beta-arrestin cells, luminescence, 90 min; % of EA-reagent control over plate median. activation, % at 11.2 µM. 6,700 tested, under 10 active. AID 1508609;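 active = mean percent activation across replicates above the confirmation screen cutoff of 4.91%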
GPR119 ag: activates human GPR119 in a GPR151 counter-screen; shares compounds with GPR151 ag; GPR119 PathHunter beta-arrestin cells, luminescence, 90 min; 0 = compound-well median, 100 = enzyme-acceptor control; activation, % at 11.2 µM; actives 0.3% (n = 6,700); AID 1508611;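 active = mean percent activation in the counterscreen above 29.09%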;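 also: counterscreen on off-target GPR119 to flag nonselective hits from the GPR151 activator screen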
Starred values were filed as active, the others as inactive; x = no result shown; ! = not confirmed by another sample. Compounds with a hit are over-represented: about 3.5% of the library has one in this group of screens.

SMILES	MITF inh	TEAD-YAP block	GPR151 ag	FBW7 act	GPR151 confirm	GPR119 ag
O=C(CCN1C(=O)c2cccc3cccc(c23)C1=O)N1CCC(Cc2ccccc2)CC1	4	-2	3	1	x	x
CC(=O)c1ccc(OC(=O)c2cccc(Br)c2)cc1	23	-19	17*	0	2	4
O=C(NCc1ccc2c(c1)OCO2)C1CC2CCCN2C12C(=O)Nc1ccccc12 (configuration not stated)	-8	3	5.1*	0	0	3
COc1ccc(/C=c2\sc3nc(-c4ccncc4)nn3c2=O)cc1OC	20	12	-1	0	x	x
CC1CCN(S(=O)(=O)c2ccc(C(=O)Nc3nc(-c4ccncc4)cs3)cc2)CC1	-9	-10	4.9*	0	0	10
COc1ccccc1/C=C(/C#N)C(=O)Nc1ccc(O)cc1	-9	10	1	0	x	x
O=C(NCc1ccccc1)c1nnc(Cc2cccc(F)c2)o1	5	-9	4.9*	0	1	3
COc1ccccc1C(=O)Nc1ccnn1C1CCN(C2CCCCC2)CC1	5	-3	5.1*	0	1	10
COc1ccc(C(=O)N2CCN(Cc3ccc4ccccc4c3)CC2)cc1	47	36*	7.7*	-1	1	-1
CCCCn1c(O)c(Nc2ccc3c(c2)=NC(=O)N=3)c2ccccc21	1	2	6.8*	0	1	11
Cc1ccc(-c2nc3cc(NC(=O)c4cccnc4)ccc3o2)cc1Cl	8	-5	2	0	x	x
Cc1cc(NCCOc2ccccc2)nc(N2CCN(Cc3ccc4c(c3)OCO4)CC2)n1	6	8	6.0*	0	2	3
Cc1ccc(N(CC(O)Cn2c3ccccc3c3ccccc32)S(=O)(=O)c2ccccc2)cc1 (configuration not stated)	-1	10	6.2*	0	1	15
O=C(Cc1ccccc1)N/N=C/c1ccccn1	2	-17	-1	0	x	x
Cc1ccc(Cl)cc1NC(=O)Cn1cnc2c(-c3ccccc3)csc2c1=O	1	1	7.3*	0	-1	-1
COc1ccccc1CNC(=O)c1oc2ccc(S(=O)(=O)N3CCOCC3)cc2c1C	0	-13	0	0	x	x
COc1ccc(/C=C/C(=O)Nc2ccc(S(=O)(=O)N3CCCC3)cc2)cc1	-4	14	1	0	x	x
CCN(Cc1cnn(C)c1)Cc1cn[nH]c1-c1ccc(C)c(C)c1	13	2	1	1	x	x
O=C(Nc1nc2ccc(F)cc2s1)c1cccc(Oc2ccccc2)c1	-3	-11	-1	0	x	x
Cc1ccc(-n2c(N)c(C(=O)O)c3nc4ccccc4nc32)cc1C	10	-4	-1	0	x	x
CC(NS(=O)(=O)c1ccc(S(=O)(=O)N(C)C)cc1)c1cccs1 (configuration not stated)	15	-3	0	0	x	x
CSCCC(C(=O)Oc1ccc2c(C)cc(=O)oc2c1)N1C(=O)c2ccccc2C1=O (configuration not stated)	-2	11	0	0	x	x
COc1ccc(C2/C(=C(/O)c3ccccc3)C(=O)C(=O)N2CCCn2ccnc2)c(OC)c1 (configuration not stated)	-21	2	5.9*	0	2	-4
O=C(NC(=S)NCc1ccccc1)c1ccccc1F	-10	0	7.0*	0	1	0
COc1cccc(C2C(C#N)=C(N)Oc3n[nH]c(-c4ccc5ccccc5c4)c32)c1 (configuration not stated)	-3	-2	1	-1	x	x
SMILES	MITF inh	TEAD-YAP block	GPR151 ag	FBW7 act	GPR151 confirm	GPR119 ag
COCCCN1C(=O)C2C(C(=O)Nc3cccc(SC)c3)C3C=CC2(O3)C1C(=O)NC1CCCCC1 (configuration not stated)	11	-8	5.8*	0	0	1
Cc1ccc(N2CC(C(=O)Nc3ccccc3C(=O)NCCc3ccccc3)CC2=O)cc1 (configuration not stated)	9	-10	5.3*	0	-1	-8
COc1ccc(C(=O)CSc2nccc(=O)[nH]2)cc1OC	-6	3	2	0	x	x
CCOc1cc(-c2nc3sc4c(c3c(=O)[nH]2)CCCC4)ccc1OCc1ccccc1F	-1	-7	5.5*	0	1	-8
COc1ccc(C2CC(c3cccs3)=NN2C(=O)CSc2nnc(CNC(=O)COc3ccccc3)n2-c2ccccc2)cc1 (configuration not stated)	-5	3	-1	0	x	x
O=C(NCc1ccccc1F)C1CN(c2nc3ccccc3s2)C1	2	-36	1	0	x	x
O=C(CCC(=O)Nc1ccc(F)cc1)N/N=C/c1ccc(Br)cc1	-1	-4	3	0	x	x
O=C(NNC(=O)c1ccccc1I)c1cccs1	4	-2	5.8*	0	0	-11
COc1ccc(N(CC(=O)NCc2cccnc2)S(=O)(=O)c2ccc(C)cc2)cc1	11	15	2	0	x	x
O=C1c2cccc3cccc(c23)C(=O)N1CCCO	-3	-13	-1	0	x	x
COc1ccc(C2=CC(c3cc(OC)c(OC)c(OC)c3)n3nnnc3N2)cc1 (configuration not stated)	16	61*	7.3*	0	0	-10
COc1ccc(-c2nc(CS(=O)CC(=O)NCCC3=CCCCC3)c(C)o2)cc1OC (configuration not stated)	-8	-27	-1	0	x	x
CCCn1c(C2CC2)nc2ccccc21	-1	-2	9.9*	0	0	2
Cc1ccc(CC(=O)Nc2nc3c(s2)CCCC3)cc1	-9	26	0	0	x	x
COc1ccc(OC)c(C2CC(=O)N3CN(c4ccccc4)CSC3=C2C#N)c1 (configuration not stated)	16	2	5.7*	0	0	0
Cc1cccc(N(C)c2ccnc3c(-c4cccc(N)c4)cnn23)c1	17	-4	1	0	x	x
Brc1ccc(Nc2nc(-c3ccccn3)cs2)cc1	21	-28	1	0	x	x
CC(=O)c1ccc(OCC(=O)Nc2ccccc2)cc1	10	-39	5.8*	0	-2	-16
CCN(Cc1ccncc1)Cc1ccc2c(c1)CN(C(=O)C1CCCCCN1C)CCO2 (configuration not stated)	12	-7	0	0	x	x
CCCCOC(=O)c1ccc(NC(=O)c2ccc(C3CCCCC3)cc2)cc1	0	33*	7.2*	0	0	1
Cc1cc(NC(=O)Cc2ccc(F)cc2)ccc1N1CCCC1=O	17	1	5.0*	0	0	0
COC(=O)C1=C(NC(=O)c2ccccc2Br)CCS1	0	1	5.0*	0	0	11
COc1cccc2c1C(=O)c1c(O)c3c(c(O)c1C2=O)C[C@@](O)(C(C)=O)C[C@@H]3OC1CC(N)C(O)C(C)O1 (some centres not stated)	35	x	1	0	x	x
